# Assay results from PubChem BioAssay (NCATS).
# Results filed as inconclusive are left out. A call without a number means that no potency is given here. Values without a mark were called inactive. The source made the active and inactive calls. Calls follow the shape of the dose curve; as a rule, active = well fitted curve in the direction sought with a large enough effect; inconclusive = small, poorly fitted or top-dose-only effect, or another doubt; inactive = no such curve, though single readings can be large; an effect the other way counts as inactive or inconclusive.
# How the values were obtained:
# [1] = molecular target: N-terminal Xaa-Pro-Lys N-methyltransferase 1 (Homo sapiens) (UniProt Q9BV86); assay: Confirmatory qHTS for Inhibitors of N-terminal methyltransferase 1 (NTMT1): MTaseGlo Assay (AID 1645874);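 also: luminescence from SAH made as NTMT1 methylates SPKRIA peptide using SAM; series mostly up to about 100 µM; nearly all actives have a fitted effect of over 65% in size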
# Summary of the method: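 Compounds are incubated with 125 nM NTMT1 and 100 uM SAM for 15 min before the SPKRIA peptide (1 uM) starts a 30 min room-temperature methylation. SAH is measured by coupled luciferase luminescence and curves fitted to a Hill equation.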
# [2] = molecular target: Rap guanine nucleotide exchange factor 3 (Homo sapiens) (UniProt O95398); assay: Confirmatory qHTS for antagonist of cAMP-regulated guanine nucleotide exchange factor 3 (EPAC1) (AID 1645880); also: nearly all actives have a fitted effect of over 55% in size; also: potency is read from the fitted curve at half-maximal effect
# Summary of the method: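 Nucleotide exchange uses 100 nM EPAC1, 250 nM RAP1B-BODIPY-GDP and 50 uM GDP, with compounds in a concentration-titration series. After 5 min at room temperature, fluorescence (480 nm ex/540 nm em) is read every 5 min for 30 min. Data are normalized to control ATA and DMSO.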
# [3] = molecular target: Rap guanine nucleotide exchange factor 3 (Homo sapiens) (UniProt O95398); assay: Confirmatory qHTS for agonist of cAMP-regulated guanine nucleotide exchange factor 3 (EPAC1) (AID 1645881);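 also: EPAC1 catalysed release of BODIPY-GDP from Rap1B seen as fluorescence loss; nearly all actives have a fitted effect of over 75% in size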
# [4] = molecular target: Rap guanine nucleotide exchange factor 4 (Homo sapiens) (UniProt Q8WZA2); assay: Confirmatory qHTS for agonist of cAMP-regulated guanine nucleotide exchange factor 4 (EPAC2) (AID 1645884);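 also: nucleotide exchange releases bodipy-GDP from Rap1 and this lowers its fluorescence; nearly all actives have a fitted effect of over 65% in size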
# [5] = molecular target: Rap guanine nucleotide exchange factor 4 (Homo sapiens) (UniProt Q8WZA2); assay: Confirmatory qHTS for antagonist of cAMP-regulated guanine nucleotide exchange factor 4 (EPAC2) (AID 1645885); also: nearly all actives have a fitted effect of over 25% in size; also: potency is read from the fitted curve at half-maximal effect
# [6] = Primary qHTS for inhibitors of nuclear receptor binding SET domain protein 2 (NSD2) in an isogenic RCH-ACV NSD2 p.E1099K mutant (9B) (AID 1645876); also: nearly all actives have a fitted effect of over 70% in size
# [7] = Primary qHTS for inhibitors of nuclear receptor binding SET domain protein 2 (NSD2) in an RCH-ACV wild type WT cells (2C) (AID 1645877); also: nearly all actives have a fitted effect of over 70% in size
# [8] = molecular target: Glutathione peroxidase 1 (Homo sapiens) (UniProt P07203); assay: Primary qHTS Assay for Inhibitors of Recombinant Selenoprotein Glutathione Peroxidase 1 (GPX1) (AID 1845191); also: nearly all actives have a fitted effect of over 65% in size
# Summary of the method: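 Recombinant GPX1 (10 nM final) was preincubated with compound for 30 min at room temperature, then reacted with 1 mM GSH, 0.5 mM CHP, 0.5 mM NADPH and 100 nM glutathione reductase; NADPH fluorescence (340/450 nm) was read at 0 and 15 min.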
# [9] = molecular target: Rap guanine nucleotide exchange factor 3 (Homo sapiens) (UniProt O95398); assay: Counterscreen qHTS for antagonist of cAMP-regulated guanine nucleotide exchange factor 3 (EPAC1) (AID 1645888);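 also: fluorescence loss as bound BODIPY-GDP is released from Rap1B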
# Summary of the method: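 Measured: fluorescence of BODIPY-GDP bound to Rap1B, which falls as exchange proceeds. Conditions include 50 uM competing GDP, 5 and 30 min reads, and a later cAMP challenge for antagonist detection.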
# Rap guanine nucleotide exchange factor 4 (Homo sapiens), sequence (Q8WZA2 whole entry, looked up, the tested form may be a part): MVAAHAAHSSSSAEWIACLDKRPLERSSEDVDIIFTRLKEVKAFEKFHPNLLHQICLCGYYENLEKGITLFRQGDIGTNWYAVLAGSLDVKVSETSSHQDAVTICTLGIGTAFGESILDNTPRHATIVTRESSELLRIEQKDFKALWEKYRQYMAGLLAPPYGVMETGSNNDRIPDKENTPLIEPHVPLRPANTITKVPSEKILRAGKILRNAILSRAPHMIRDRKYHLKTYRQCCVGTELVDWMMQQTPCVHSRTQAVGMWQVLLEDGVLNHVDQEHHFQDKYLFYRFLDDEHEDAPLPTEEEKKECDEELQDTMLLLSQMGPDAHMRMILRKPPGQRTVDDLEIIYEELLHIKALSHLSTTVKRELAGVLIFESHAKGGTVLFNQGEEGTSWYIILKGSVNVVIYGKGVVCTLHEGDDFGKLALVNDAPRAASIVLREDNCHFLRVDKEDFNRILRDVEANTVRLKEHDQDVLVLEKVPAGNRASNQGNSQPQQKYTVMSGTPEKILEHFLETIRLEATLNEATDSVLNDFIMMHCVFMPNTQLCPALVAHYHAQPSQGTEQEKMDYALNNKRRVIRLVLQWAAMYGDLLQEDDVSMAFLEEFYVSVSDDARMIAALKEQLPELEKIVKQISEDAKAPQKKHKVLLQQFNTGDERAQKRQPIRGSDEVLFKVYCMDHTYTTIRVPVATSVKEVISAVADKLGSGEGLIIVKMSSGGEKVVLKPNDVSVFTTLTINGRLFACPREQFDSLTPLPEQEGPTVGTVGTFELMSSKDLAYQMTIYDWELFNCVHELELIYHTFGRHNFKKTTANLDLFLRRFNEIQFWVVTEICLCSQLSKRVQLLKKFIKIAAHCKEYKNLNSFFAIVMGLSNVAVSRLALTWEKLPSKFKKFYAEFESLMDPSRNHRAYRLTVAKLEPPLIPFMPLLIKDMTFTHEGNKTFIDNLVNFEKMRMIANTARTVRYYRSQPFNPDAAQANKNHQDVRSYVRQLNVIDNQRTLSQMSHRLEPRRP
# Rap guanine nucleotide exchange factor 3 (Homo sapiens), sequence (O95398 whole entry, looked up): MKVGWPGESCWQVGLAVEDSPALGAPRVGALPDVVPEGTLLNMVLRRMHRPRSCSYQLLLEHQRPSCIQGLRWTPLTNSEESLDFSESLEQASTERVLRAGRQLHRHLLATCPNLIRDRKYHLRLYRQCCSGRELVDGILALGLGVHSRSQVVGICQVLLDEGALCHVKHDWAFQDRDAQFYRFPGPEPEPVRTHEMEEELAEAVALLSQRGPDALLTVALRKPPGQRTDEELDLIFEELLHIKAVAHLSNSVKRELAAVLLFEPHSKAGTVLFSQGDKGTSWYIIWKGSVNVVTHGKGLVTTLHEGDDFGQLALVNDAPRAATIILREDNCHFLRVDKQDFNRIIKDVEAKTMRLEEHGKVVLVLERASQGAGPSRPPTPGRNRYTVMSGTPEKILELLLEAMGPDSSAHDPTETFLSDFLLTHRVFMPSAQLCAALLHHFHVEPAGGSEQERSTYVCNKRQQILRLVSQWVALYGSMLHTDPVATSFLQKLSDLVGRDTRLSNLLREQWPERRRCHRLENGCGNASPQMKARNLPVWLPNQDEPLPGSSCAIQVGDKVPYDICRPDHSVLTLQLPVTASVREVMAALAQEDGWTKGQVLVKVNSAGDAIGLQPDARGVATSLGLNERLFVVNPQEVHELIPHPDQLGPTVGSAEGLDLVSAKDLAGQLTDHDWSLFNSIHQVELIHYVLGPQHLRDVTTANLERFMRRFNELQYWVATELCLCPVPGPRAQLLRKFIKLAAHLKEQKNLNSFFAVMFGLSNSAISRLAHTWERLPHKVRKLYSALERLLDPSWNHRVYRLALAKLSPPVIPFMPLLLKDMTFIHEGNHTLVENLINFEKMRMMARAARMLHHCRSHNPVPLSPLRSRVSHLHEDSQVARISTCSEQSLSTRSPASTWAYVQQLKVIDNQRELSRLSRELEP
# Glutathione peroxidase 1 (Homo sapiens), sequence (P07203 whole entry, looked up): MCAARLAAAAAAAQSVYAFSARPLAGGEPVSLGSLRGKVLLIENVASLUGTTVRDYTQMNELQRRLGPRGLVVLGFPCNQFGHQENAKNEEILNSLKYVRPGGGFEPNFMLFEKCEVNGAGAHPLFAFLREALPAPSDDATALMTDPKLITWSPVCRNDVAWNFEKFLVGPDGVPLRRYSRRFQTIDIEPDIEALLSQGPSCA
# N-terminal Xaa-Pro-Lys N-methyltransferase 1 (Homo sapiens), sequence (Q9BV86 whole entry, looked up): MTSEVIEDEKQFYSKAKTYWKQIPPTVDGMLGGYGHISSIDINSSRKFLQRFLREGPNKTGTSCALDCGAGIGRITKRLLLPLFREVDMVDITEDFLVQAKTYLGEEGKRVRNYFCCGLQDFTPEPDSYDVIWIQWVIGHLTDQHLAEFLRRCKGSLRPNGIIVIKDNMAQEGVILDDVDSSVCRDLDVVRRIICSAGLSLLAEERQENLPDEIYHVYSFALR
compound,measurement,setting,value
CCOc1ccc(CN(CCc2ccc3c(c2)OCO3)Cc2cccc(Br)c2)cc1,outcome,[1],inactive
COC(=O)C1=C(c2cc3ccccc3s2)C[C@@H]2CC[C@H]1N2C(=O)NC1CC1,Potency,[2],inactive
same,Potency,[3],inactive
same,Potency,[4],inactive
same,Potency,[5],inactive
c1cc2c(cc1C1OC[C@@H]3C(c4ccc5c(c4)OCO5)OC[C@H]13)OCO2 (stereo partly drawn),Potency,[6],inactive
same,Potency,[7],inactive
same,Potency,[8],inactive
CCOC(=O)[C@]12Cc3cc(C)ccc3[C@H]1N(Cc1ccccc1)C(=O)c1ccccc12,Potency,[2],inactive
same,Potency,[3],inactive
same,Potency,[4],inactive
same,Potency,[5],inactive
CCc1nc2ccccc2c(=O)n1-c1ccccc1OC,Potency,[2],inactive
same,Potency,[3],inactive
same,Potency,[4],inactive
same,Potency,[5],33.8 µM (active)
Cc1c(NS(=O)(=O)c2ccccc2)ccc([N+](=O)[O-])c1Cl,Potency,[2],inactive
same,Potency,[3],inactive
same,Potency,[4],inactive
same,Potency,[5],inactive
same,outcome,[9],inactive
O=c1nc(/C=C/c2ccc(Cl)cc2Cl)cc(C(F)(F)F)[nH]1,Potency,[2],44.7 µM (active)
same,Potency,[3],inactive
same,activation,[4],"-2.31% [at 17.1 µM, percent relative to cAMP agonist control]"
same,"activity change, negative = inhibition",[5],-10% [at 12.7 µM]
Cc1ccc(N2C(=O)NC(=O)/C(=C\C=C\c3ccco3)C2=O)cc1,Potency,[2],42.6 µM (active)
same,Potency,[3],inactive
same,Potency,[4],inactive
same,Potency,[5],inactive
same,outcome,[9],inactive
CCOC(=O)[C@]12Cc3cc(C)ccc3[C@H]1N(C1CCCCC1)C(=O)c1ccccc12,Potency,[2],inactive
same,Potency,[3],inactive
same,activation,[4],"4.83% [at 17.1 µM, percent relative to cAMP agonist control]"
same,"activity change, negative = inhibition",[5],-27.9% [at 12.7 µM]
Cc1c2cnn(CC(=O)N3CCC4(CC3)OCCO4)c(=O)c2c(C)n1Cc1ccc(F)cc1,Potency,[2],inactive
same,Potency,[3],inactive
same,Potency,[4],inactive
same,Potency,[5],inactive
same,outcome,[9],inactive
COc1ccc(C(SCC(NC(=O)OCc2ccccc2)C(=O)O)c2ccc(OC)cc2)cc1 (stereo not drawn),Potency,[2],inactive
same,Potency,[3],inactive
same,Potency,[4],inactive
same,Potency,[5],inactive
